# Measured values taken from the supplement of paper PMC6555819.
# System: PPARg:RXRa IVT, anti-PPARg (NR concentration 270 nM, RXRa partner concentration 90 nM)
# Test: PBM binding z-score (relative to random genomic background probes); higher = stronger binding; sequences stand for … in GC…GCGATTGACAGCGTAGAATGAAGG
# Method in brief: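 For binding z-scores, the reference was random background probes on custom Agilent 4×180K protein-binding microarrays. These arrays were incubated 1 h with ligand-free nuclear receptor dimers in PBS pH 7.4, 2% milk, 0.02% Triton X-100, 1 mM DTT, 0.2 mg/mL BSA and 0.4 mg/ml salmon testes DNA. Fluorescence was scanned after antibody detection of each partner (one per run) and regression-normalized.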
row,Sequence,PBM binding z-score
1,CGAACTAGGGCATCCAGGACAGTGAATACATTGA,6.16
2,TCGAATAGGTTAGTCGGGGCATTCAGCCAACATA,0.81
3,TCTGGGAGGACACGAAAGGTCAGAGCTCGACATC,1.89
4,CCGAGTAGGTTATGGGGCATACAGGCAACGGTGA,3.61
5,CAGCCTAGGTCAGGGCCAGTTTAGGAGGAACGTT,1.79
6,TAGCCTAGGTCAAGGGCCAGTATACCACGCGAAC,3.19
7,ACTAGTTGGTCAGCTGAGGTCATACACAATTCGG,2.35
8,CGTCCAAGGTCAAGGTCAGTCAAAGAGACTCGAA,4.78
9,AGTCAAAGTTCGTCTAGGTAACGTAAGATATGCT,1.36
10,CGTTAAAGTTCAACTAAGGTAACGTAAAGCACGC,1.7
11,ACTTACGGGTCAACGAGGGTATAGCACGCGTATA,3.73
12,ATCTCTAAGTAAAGATAGTTCAGTGAATGCAAAT,-0.072
13,GATACAGGGTCAGCTAGAGGCTAGAGTATGGAAA,2.17
14,CCAGACAGGTGAGAAGGGAACTCAGCCTCGATTA,0.343
15,CCTGCTAAGTCAATGGTCAGCTAAAGCAGCTCGC,-0.663
16,CTACCAAGGTGAACAAGGTCGCTGATTACTATTC,2.81
17,CCTGCTAGGTCATGATCAGCTAATCTACAGTATG,3.32
18,TCTAGCAGGACAGAGGGTCACTCAAGAGGTACGG,0.465
19,ACTAGCAGGCCAAGTTTGGTTCACTCAAACAAAG,0.311
20,ATCTCTAGCTAACAAGTTCAGTGAAAGAGAGGAC,0.373
21,TCTATCAGGCCAGAGGGTCACTCAAGAGGTACGG,1.3
22,GTACCAAGGTGCATAGGTCGTTGATGAGTAGGCG,0.0785
